Giardia FBPA inh: inhibitors of Giardia lamblia fructose-1,6-bisphosphate aldolase. Potency, µM (series often up to 59.6 µM), usual class: inhibitors. A8B2U2. AID 2451. purified Giardia FBPA. actives 0.71% (n = 290,000); note: nearly all actives have a fitted effect of over 55% in size
Target sequence (A8B2U2 whole entry, looked up): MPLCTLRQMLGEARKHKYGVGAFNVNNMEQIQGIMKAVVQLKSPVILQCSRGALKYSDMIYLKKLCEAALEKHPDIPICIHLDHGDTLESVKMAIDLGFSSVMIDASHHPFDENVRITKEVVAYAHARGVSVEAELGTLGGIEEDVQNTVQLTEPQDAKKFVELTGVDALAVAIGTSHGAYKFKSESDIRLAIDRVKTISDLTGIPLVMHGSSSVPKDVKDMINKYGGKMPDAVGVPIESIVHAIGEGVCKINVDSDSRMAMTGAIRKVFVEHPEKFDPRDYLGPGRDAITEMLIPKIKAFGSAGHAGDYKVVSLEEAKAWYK
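40 nM FBPA preincubated 10 min at RT with compound (up to 57.5 uM final), then substrate plus GAPDH/TPI/NAD/arsenate coupling and diaphorase/resazurin added. Fluorescence read after 20 min at RT, 525/598 nm.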
LmPK inh: LmPK (Leishmania mexicana) enzyme inhibition; Q27686; purified LmPK, Kinase-Glo ATP luminescence, 1 h; Potency, µM (doses to about 57.5 µM), most hits filed as inhibitors; actives 0.37% (n = 290,000)
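qHTS format; LmPK 0.1 nM; substrates PEP 0.5 mM and ADP 0.1 mM. One-hour room-temperature incubation, then coupled luciferase luminescence; 0.5 nM enzyme wells mark activation.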
Shiga toxin inh: inhibitors of Shiga toxin in Vero cells. Vero cells, Shiga toxin protein synthesis inhibition reporter. inhibition, % at 38.7 µM. actives 9.2% (n = 290,000); in the data active = inhibition mostly above about 28%, no sharp cut-off; inactive = mostly below about 43%
RE007 growth inh: less growth of the S. pombe RE007 Vpr strain | actives 0.21% (n = 360,000) | S. pombe RE007 Vpr strain, BacTiter-Glo ATP luminescence, 24 h | Potency, µM (top dose mostly 92.2 µM), most hits filed as inhibitors; active = well fitted falling curve with a large enough effect; inconclusive = small, poorly fitted or top-dose-only effect; inactive = no such curve, though single readings can be large or run the other way; note: nearly all actives have a fitted effect of over 50% in size
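Fission yeast RE007 carrying one integrated HIV-1 vpr copy, seeded at OD 0.01 in PMG+AL medium with 23 nL pinned compound. Grown 24 h at 30 degrees; viability read by BacTiter-Glo luminescence after 5 min.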
TbPYK inhibitor: T. brucei pyruvate kinase inhibition. actives 0.12% (n = 410,000). Q57TT1. TbPYK enzyme, Kinase-Glo Plus ATP luminescence, 45 min. Potency, µM (doses to about 76.8 µM), usual class: inhibitors. AID 624173; note: nearly all actives have a fitted effect of over 50% in size
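Luminescent Kinase-Glo Plus end-point after 45 min room-temperature reaction of T. brucei pyruvate kinase started with 130 uM ADP (final). Buffer TEA 50 mM pH 7.2 with KCl, MgCl2, BSA, Tween-20; titration-based qHTS with fitted concentration-effect curves.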
CHX counter: counter-screen hit for Shiga toxin inhibitors, cycloheximide; actives 12% (n = 300,000); AID 2314; cell reporter, cycloheximide protein synthesis inhibition counterscreen; max response, %; in the data active = max response mostly above about 13%, no sharp cut-off; inactive = mostly below about 14%; note: read at 38.3 µM for the half of the compounds with a filed dose
Numbers stand for hits; – = inactive; ? = inconclusive; · = no result shown; + = active, no number; ! = not confirmed by another sample; [ ] = another dose, or the depositor's remark. Shown is part of a subset that was picked to be rich in hits. Unless noted, calls come from the whole dose curve; as a rule, active = well fitted curve in the direction sought with a large enough effect; inconclusive = small, poorly fitted or top-dose-only effect, or another doubt; inactive = no such curve, though single readings can be large; an effect the other way counts as inactive or inconclusive.

SMILES | Giardia FBPA inh | LmPK inh | Shiga toxin inh | RE007 growth inh | TbPYK inhibitor | CHX counter
CC1(C(=O)N2CCCCC2)CCN1C(=O)Cc1ccc(-c2ccccc2)cc1 (stereo not given) | · | · | · | – | – | ·
CC1C(=O)NN=C1C(=O)N/N=C/c1ccco1 (stereo not given) | – | ? | 47.6 | – | – | 53.3
ClC(Cl)c1nnc(-c2ccccc2)c(-c2c[nH]c3ccccc23)n1 | – | – | + | · | – | –
O=C(COC(=O)C1CC1)Nc1cccc(Cl)c1 | · | · | · | – | – | ·
O=C(Nc1ccc2nn(-c3ccccc3)nc2c1)c1cccnc1 | – | – | – | – | – | 22
Cc1ccc2onc(CNC(=O)N3CCN(c4cccc(C)c4C)CC3)c2c1 | · | · | · | · | – | ·
Cc1ccc(O)c(-c2cc(-c3ccc(F)cc3)no2)c1 | – | – | 122 | – | – | 37
CN(C(=O)/C=C/c1ccc2c(c1)OCO2)c1ccccc1 | – | – | 92 | – | – | 42
Cc1ccc(NC(=O)C2CCCN(S(=O)(=O)c3cccs3)C2)c(C)c1 (stereo not given) | · | · | · | · | – | ·
COc1ccc(-c2nc(=S)[nH][nH]2)cc1OC | – | – | – | – | ? | –
COc1cccc(/C=N/NC(=O)Cn2cnc3c2c(=O)n(C)c(=O)n3C)c1OC | – | – | – | – | – | –
CC1(C)OC(=O)C(=CNn2cnc3ccccc3c2=O)C(=O)O1 | – | – | – | – | – | 32
CN1CCN(C(=S)C(=O)Nc2ccc(Br)cc2)CC1 | 5µM | – | – | – | ? | –
COc1ccccc1C1=Nn2c(nnc2-c2cccc(OC)c2OC)SC1 | – | · | – | · | · | –
CCN(C(=O)Cn1c(C(=O)OC)cc2sc(Cl)cc21)c1cccc(C)c1 | · | · | · | · | – | ·
c1ccc(CSc2ncnc3c2oc2ccccc23)cc1 | · | · | · | – | – | ·
Clc1ccc(OCc2cn3cccnc3n2)c2ncccc12 | – | – | 101 | – | – | 35
O=S(=O)(c1ccccc1)N1CCC2(CCN(Cc3ccccc3)CC2)CC1 | – | · | · | · | – | ·
Cc1ccc2sc(NC(=O)c3ccc4c(c3)OCCO4)nc2c1C | · | · | · | · | – | ·
C=C1C(n2cnc3c(=O)[nH]c(N)nc32)C[C@H](O)[C@H]1CO (stereo not given in full) | · | · | · | · | – | ·
O=C(CSCc1nc2ccccc2[nH]1)Nc1ccccc1 | – | – | – | – | – | –
Cc1cccc(CCNC(=O)CCc2c(C)nc3c(c(C)nn3-c3ccccc3)c2C)c1 | · | · | · | · | – | ·
Nc1nnc(SCCOc2ccc(Br)cc2)s1 | – | – | – | – | – | 18
COc1ccc(-c2nn(-c3ccccc3)cc2/C=N/N2C(=O)CSC2=S)cc1 | – | – | – | – | – | 29
Cc1cccc(C(=O)OCC(=O)c2csc(N3CCCCC3)n2)c1[N+](=O)[O-] | · | · | · | – | – | ·
SMILES | Giardia FBPA inh | LmPK inh | Shiga toxin inh | RE007 growth inh | TbPYK inhibitor | CHX counter
N/C(=N\OC(=O)CSc1ccccc1)c1ccncc1 | · | – | 78.6 | – | – | 47.0
Cc1nnc(NC(=O)c2ccccc2)s1 | · | · | · | · | – | ·
O=C(Nc1ccc(Cl)cc1)c1csc(Cc2ccccc2)n1 | – | – | 75.0 | – | – | 36.7
O=C(CCl)c1ccc2c(c1)CCN2C(=O)C1CCCCC1 | – | – | – | 11µM | – | –
O=C(CN1CCCc2ccccc21)N/N=C/c1ccccc1 | – | – | – | · | – | 21
CCOC(=O)c1cnc2ccc(Cl)cc2c1Nc1ccc(OCC)cc1 | · | · | · | · | – | ·
O=C(Nc1nc2ccccc2s1)C1c2ccccc2Oc2ccccc21 | – | – | – | – | – | –
O=C(COC(=O)CCSc1ccc(Cl)cc1)NCc1ccccc1 | – | – | – | – | – | –
CC(=O)/C(C#N)=C1\NC(=O)C(Cc2ccccc2C)S1 (stereo not given) | – | – | – | – | – | 16
O=C1CN(C(=O)c2ccc(Cl)cc2Cl)C(c2ccc(F)cc2)c2cc(F)ccc2N1 (stereo not given) | · | · | · | · | – | ·
O=C(Nc1ccc(F)c(Cl)c1)c1cccnc1 | – | – | – | – | – | 13.7
COc1ccc(OC)c(/C=N/NC(=O)c2cnccn2)c1 | – | – | 69 | – | – | –
CC(C)N1CCc2c(sc(NC(=O)c3ccco3)c2C(N)=O)C1 | – | – | – | – | – | 20.7
Cc1ccc(OCc2ccc(C(=O)N3CCCC3)o2)cc1C | – | – | 76 | – | – | 34
CCN1CCN(C(=O)c2cc(COc3ccc(F)c(F)c3)on2)[C@@H](C)C1=O | · | · | · | – | – | ·
O=C(Nc1cccc(NC(=O)c2ccco2)c1)c1cccc(Br)c1 | – | – | 85.8 | – | – | –
CC1CCN(C2=C(NS(=O)(=O)c3ccccc3)C(=O)c3ccccc3C2=O)CC1 | ? | – | – | – | – | 19.7
COc1cccc(C(=O)Nc2cccc(C(C)=O)c2)c1 | – | ? | 18.3 | – | – | 87.3
CC(C)(C)NC(=O)C(=O)NNC(=O)c1ccccc1 | – | – | – | – | – | –
O=C1CCCc2c1sc1nc3n(c(=O)c21)CCCCC3 | – | – | – | – | – | –
CCOc1cc(C(=O)N2CC(=O)Nc3ccc(F)cc3C2c2ccccc2)cc(OCC)c1OCC (stereo not given) | · | · | · | · | – | ·
COc1ccc(NC(=O)N2CCN(C(=O)Nc3ccc(OC)cc3)CC2)cc1 | – | – | – | – | – | –
COc1ccc(OCC(=O)NC2CC(C)(C)NC(C)(C)C2)cc1 | – | – | – | – | – | 31.3
Nc1ccc(C(=O)Nc2ccc(OC(F)(F)C(F)F)c(NC(=O)c3ccc(N)cc3)c2)cc1 | – | – | – | – | – | 17.5
CC(=O)c1sc(NC(=O)c2cccc(C)c2)nc1C | – | ? | 68.2 | – | – | 43.3
SMILES | Giardia FBPA inh | LmPK inh | Shiga toxin inh | RE007 growth inh | TbPYK inhibitor | CHX counter
Cc1cccc(NC(=O)Cn2nnc3ccccc32)c1 | – | – | 136.1 | – | – | 44.0
Nc1c(-c2ccccc2)cc[nH]c1=O | · | · | – | · | · | –
CN1CCN(S(=O)(=O)c2ccc(NC(=O)Nc3cccc(Cl)c3)cc2)CC1 | – | – | – | – | ? | 15.6
COc1ccc(NC(=O)CSc2nc3ccccc3n2CC(=O)NCc2ccc(F)cc2)cc1 | · | · | · | · | – | ·
CCOC(=O)Cc1csc(NS(C)(=O)=O)n1 | – | – | – | – | – | –
Cc1ccnc(NC(=O)c2cccs2)c1 | – | ? | – | – | – | 38
Cc1nc2sc3c(c2c2nnc(SCC(=O)NCc4ccco4)n12)CCCC3 | – | – | + | – | – | 27.6
Cc1cccc(NC(=O)c2ccc3c(c2)OCCO3)c1C | – | – | 109 | – | – | 47
CC(C)[C@H](NC(=O)OC(C)(C)C)c1cc(C(=O)N[C@@H](C)c2ccccc2)c(N)s1 | · | · | · | – | · | ·

Screens: PubChem, National Center for Advancing Translational Sciences (NCATS)
